# From the supplement of paper PMC6555819
# How the values were obtained:
# Assay in all cases: PBM binding z-score (relative to random genomic background probes); higher = stronger binding; sequences stand for … in GC…GCGATTGACAGCGTAGAATGAAGG
# [1] = system: FXR:RXRa (NR concentration 270 nM, RXRa partner concentration 90 nM)
# How it was run: (§1)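 Custom Agilent 4×180K protein-binding microarrays carried double-stranded probes. Their 34-nt variable regions held direct-repeat seeds, single-nucleotide variants, half-site ablations and random human genomic background sequences. Arrays were incubated 1 h with ligand-free nuclear receptor dimers in PBS pH 7.4, 2% milk, 0.02% Triton X-100, 1 mM DTT, 0.2 mg/mL BSA and 0.4 mg/ml salmon testes DNA. Antibodies against each partner (one per run) detected binding, and scanned fluorescence was regression-normalized. Binding z-scores use random background probes as reference.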
# [2] = system: LXRa:RXRa (NR concentration 270 nM, RXRa partner concentration 90 nM)
# How it was run: as §1
# [3] = system: LXRa homodimer (NR concentration 270 nM)
# How it was run: as §1
# [4] = system: LXRb:RXRa (NR concentration 270 nM, RXRa partner concentration 90 nM)
# How it was run: as §1
# [5] = system: LXRb homodimer (NR concentration 270 nM)
# How it was run: as §1
# [6] = system: PPARa:RXRa (NR concentration 270 nM, RXRa partner concentration 90 nM)
# How it was run: as §1
# [7] = system: PPARg:RXRa (NR concentration 180 nM, RXRa partner concentration 90 nM)
# How it was run: as §1
# [8] = system: PPARg:RXRa 270nM:90nM, anti-RXR (NR concentration 270 nM, RXRa partner concentration 90 nM)
# How it was run: as §1
# [9] = system: PPARg:RXRa 30nM:10nM, anti-RXR (NR concentration 30 nM, RXRa partner concentration 10 nM)
# How it was run: as §1
# [10] = system: PPARg:RXRa 90nM:30nM, anti-RXR (NR concentration 90 nM, RXRa partner concentration 30 nM)
# How it was run: as §1
# [11] = system: PPARg:RXRa DBDmut IVT, anti-RXR (DBD mutation: RXRa K156A/R161A, NR concentration 270 nM, RXRa partner concentration 90 nM)
# How it was run: as §1
# [12] = system: PPARg:RXRa IVT, anti-PPARg (NR concentration 270 nM, RXRa partner concentration 90 nM)
# How it was run: as §1
# [13] = system: PPARg DBDmut:RXRa IVT, anti-PPARg (DBD mutation: PPARg1 K132A/R137A, NR concentration 270 nM, RXRa partner concentration 90 nM)
# How it was run: as §1
# [14] = system: PPARg DBDmut IVT, anti-PPARg (DBD mutation: PPARg1 K132A/R137A, NR concentration 270 nM)
# How it was run: as §1
# [15] = system: PPARg homodimer (NR concentration 180 nM)
# How it was run: as §1
# [16] = system: PXR:RXRa (NR concentration 270 nM, RXRa partner concentration 90 nM)
# How it was run: as §1
# [17] = system: PXR homodimer (NR concentration 270 nM)
# How it was run: as §1
# [18] = system: RARa:RXR (NR concentration 270 nM, RXRa partner concentration 90 nM)
# How it was run: as §1
# [19] = system: RARa homodimer (NR concentration 270 nM)
# How it was run: as §1
# [20] = system: RARb:RXRa (NR concentration 270 nM, RXRa partner concentration 90 nM)
# How it was run: as §1
Sequence,PBM binding z-score [1],PBM binding z-score [2],PBM binding z-score [3],PBM binding z-score [4],PBM binding z-score [5],PBM binding z-score [6],PBM binding z-score [7],PBM binding z-score [8],PBM binding z-score [9],PBM binding z-score [10],PBM binding z-score [11],PBM binding z-score [12],PBM binding z-score [13],PBM binding z-score [14],PBM binding z-score [15],PBM binding z-score [16],PBM binding z-score [17],PBM binding z-score [18],PBM binding z-score [19],PBM binding z-score [20]
ACAGACACGTGAGTGAAGGTAACTCAGCTGGACG,-0.234,-0.154,-0.292,-0.456,-0.355,-0.342,0.663,-0.357,-0.193,-0.63,-0.453,-0.172,-0.0263,0.112,-0.539,-0.408,-0.777,-0.0459,-0.522,-0.255
CAAACTGGGTCACGAAAGGTCAAAGTCGAATGAC,7.32,8.03,6.63,7.01,2.08,6.6,10.5,8.52,6.44,8.43,8.29,8.88,2.86,1.62,5.34,7.09,2.6,7.48,2.73,5.56
GCATATAGTTAATACAAGGTGAAAGTCCGATTGT,0.799,0.553,0.623,0.44,-0.202,0.488,0.801,0.639,0.496,0.653,0.418,0.597,0.14,1.15,0.564,0.322,0.372,0.691,0.956,0.235
CGTCCAAGTTCATAGGAGGTCAGTGAAGACAGAT,5.25,6.43,3.8,4.3,0.586,3.83,1.6,2.43,0.744,1.47,0.698,1.81,0.494,0.544,3.04,6.14,9.37,4.07,1.68,4.14
TCATATAGGTAAATGCTTGGTGAAAGTCCGATCT,0.688,0.994,0.23,0.824,-0.0277,1.12,0.522,2.24,3.68,2.72,4.12,2.04,1.15,1.07,0.653,0.501,0.156,0.651,1.11,0.221
CCTATTAGTTGACCATAAGGGCAACAGAAGCTCG,0.832,0.536,0.381,0.601,0.473,0.814,0.639,0.432,0.111,0.284,0.409,0.628,-0.0621,0.417,1.95,0.896,0.847,1.15,1.6,1.42
TGTCAAAGTTCAAAGTTAACGTAAGTATCCACAC,6.94,6.38,5.46,4.6,2.99,5.59,8.27,7.38,5.04,7.29,0.374,4.24,1.16,1.99,2.65,5.04,4.24,4.46,1.12,5.12
TCTAGTTGGTCAACGGTCACACACTCGAAATGCG,0.705,0.745,0.892,1.04,0.0272,2.38,3.99,5.35,4.78,5.32,2.4,2.99,0.499,0.932,1.48,0.697,0.127,0.78,1.23,2.31
CCTAGCAGGCCACTCTGGGTCACTCAAGGCTTGA,1.22,4.55,0.221,1.91,-0.897,2.33,0.363,0.663,-0.56,0.0943,2.5,3.22,-0.679,-2.2,0.299,1.04,-0.493,1.32,-0.337,1.55
AGATGTAGGTTAAGGGTCATTCAGGTTGGTTCGC,5,5.02,2.97,4.61,1.63,6.45,11,9.78,9.52,10.7,7.33,7.46,1.97,1.04,3.44,5.52,3.11,6.2,2.4,3.66
CCTACTAGGCCAAAGGTCATTGATTCCAATGCTC,5.07,5.49,4.69,5.36,1.48,6.66,12.3,10.5,11.4,11.8,6.51,7.41,1.46,1.49,3.89,5.56,2.25,6.39,2.46,4.79
TCTGACAGGTGAAGGTAACTCAGGTACGCAGTCG,0.497,1.97,-0.123,0.856,-0.258,1.14,0.602,1.55,2.9,2.32,2.21,1.39,0.246,-0.0142,0.45,0.483,-0.371,0.82,0.0675,1.28
TTACCAAGGAGAAAGGTCGTTGATGCACGCCTTG,1.02,1.35,0.0075,1.32,-0.338,2.37,2.36,4.03,2.56,3.74,0.0947,0.908,0.246,0.131,0.653,1.82,-0.00641,2.12,-0.114,1.5
CGTACAAGGTCATAGGAGGTCAGTGAAGACAGAT,7.48,7.5,5.3,6.46,1.33,6.18,6.47,6.66,3.17,5.29,3.97,5.5,1.11,0.76,3.74,6.82,3.5,5.66,1.72,5.44
AGTCAAAGTTCAGGACGAGGTAACGTCAAGCACG,4.26,3.98,1.22,1.77,-0.0254,3.5,4.43,4.98,1.87,4.04,-0.313,1.89,0.047,-0.603,3.18,3.06,1.42,3.01,1.63,4.25
CAAACTAGGTCAAGAGGTCAAAGCCCGCTTCCCG,7.07,6.28,5.68,5.4,1.5,6.76,10.1,8.55,7.71,8.87,8.12,8.64,4.39,2.45,7.29,6.42,1.66,7.68,2.35,5.54
GCGACTGGGCCAAAGCAGGTTACCATAAGGTTGG,-0.0779,-0.533,-0.738,-0.554,-1.58,0.468,0.648,0.456,-0.481,0.0774,2.12,1.67,-1.03,-0.738,-0.482,-0.203,-0.655,0.347,-0.649,-0.0107
CCAGACAGGTGAGAAGGTATCTCAGCCTCGATTA,-0.148,-0.116,0.0657,-0.418,-0.551,0.0664,0.278,-0.0698,-0.296,-0.148,0.865,0.119,-1.02,-0.0601,0.414,-0.407,0.0596,0.185,0.147,0.303
TAGCCTAGGTCATTGGGCCAGTAGAGTACGCATC,3.86,3.33,0.509,2.17,-0.0447,3.92,3.68,3.97,0.744,2.76,2.83,3.89,-0.36,-0.247,0.811,1.57,-0.0607,2.13,-0.3,3.54
AGAACGAGGGCACGCTGAGTTGAAAGCAGAGTAG,0.945,0.542,-0.955,0.276,-0.933,2.38,2.11,1.77,0.0784,1.03,3.49,3.67,0.808,0.246,0.111,1.36,-0.00968,1.1,-0.124,2.51
ATCTCGAGGTAACAAGTTCAGTGAAAGAGAGGAC,0.617,0.888,0.333,0.61,0.253,1.51,0.717,0.867,-0.0837,0.456,0.257,1.41,0.523,1.06,0.56,1.74,1.63,1.3,0.416,1.73
GGAACGAGGGCAAAGTTTATAGCATCTGTCGACG,1.77,1.29,0.174,1.19,-0.358,4.45,7.54,7.55,7,7.92,4.26,4.43,0.246,0.345,0.817,1.91,0.961,1.74,0.0168,2.6
TAGCCTAGGTCAGATCGGGCCATTATACGCTATA,2.53,1.3,-0.125,1.07,-0.132,1.55,0.711,0.523,-0.272,0.0184,0.579,1.34,-0.598,-0.774,0.357,2.69,-0.448,1.33,-0.736,2.84
TAGCCTAGGTCATTGGGCCGGTATAGTACGCATC,4.26,2.99,0.765,2.23,0.429,3.43,2.46,2.72,0.313,1.53,1.71,3.19,0.219,-0.308,0.812,1.39,-0.428,1.95,-0.0602,3.48
GCGAATGGGGCATCAGCAGGTTACCATAACTTAA,-0.164,-0.221,-0.232,0.924,-0.446,0.796,0.281,-0.0121,-0.215,-0.384,0.757,0.63,-0.741,-0.65,0.165,0.102,-0.437,0.532,-0.444,0.614
CGAACTAGGTCATCCAGGACGGTGAATACATTGA,4.05,2.29,0.0785,1.64,-0.427,4.85,7.27,6.3,3.61,5.41,7.81,8.21,2.02,0.711,0.484,1.5,0.391,2.02,0.0502,3.78
GATACAGGGACAGCTAGAGGCCAGAGTATGGAAA,-0.243,-0.821,-0.464,-0.674,-0.57,-0.178,0.636,-0.579,-0.2,-0.369,-0.328,-0.138,-0.157,-0.323,0.377,-0.289,0.168,0.0222,0.173,0.833
ATCGAAAGGTCGACGAGGTGAGTCTACACCGTTT,4.73,3.39,-0.244,2.47,0.381,4.55,2.93,3.2,0.846,1.9,0.545,2.03,1.28,0.606,1.13,3.31,0.495,3.84,0.442,3.98
